Growth data for 14 molecules are collected here from PubChem BioAssay (NCI).

Some test systems named below: T-47D breast; BT-549 breast; MDA-MB-435 melanoma; SW-620 colon; MCF7 breast; HCT-116 colon; HCC-2998 colon; KM12 colon.
What all share (experiment): NCI-60 one-dose screen, 48 h (100 = growth as untreated, 0 = no growth, -100 = all killed)
What all share (conditions): 10 µM unless noted

About 83,000 compounds went through this panel and 20% of them were active in at least one assay; those are over-represented in the sample as a whole.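 Values shown are percent growth following 48 h exposure of cells in 96-well plates to a single concentration of compound; below 10 was considered active.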 A number with no mark means an inactive call. Active and inactive are the calls of the source.

As to `COc1cc(C(=O)c2cc(C)c3[nH]c4ccc(C)cc4c3c2C)cc(OC)c1OC`, the growth in the assay with T-47D breast was 39.9%; in the assay with BT-549 breast, 14.5%; in the assay with MDA-MB-435 melanoma, 17.5%; in the assay with SW-620 colon it was 31.4%; with MCF7 breast, 11.6%; in the assay with HCT-116 colon, 5.32% (active). Further, the values for the growth in the assay on HCC-2998 colon and in the assay on KM12 colon were 15.9% and 3.84% (active), respectively.
Take `C=C1C(=O)O[C@H]2[C@H]1CC/C(COC(=O)CCC(=O)NCCOCCOCC(=O)Nc1ccc(OC)c(C(N)=O)c1O)=C\CC[C@@]1(C)O[C@@H]21`: the growth is 87.1% in the assay with T-47D breast; 85.9% in the assay with BT-549 breast; 97.8% with MDA-MB-435 melanoma; 64.2% in the assay on SW-620 colon; 74.6% in the assay on MCF7 breast; 69.5% in the assay with HCT-116 colon. The growth with HCC-2998 colon was 112%; in the assay with KM12 colon, 102%.
In the case of `NCCCNc1nc2ccccc2c2c(=O)c3cc(OC(F)(F)F)ccc3sc12`, the growth in the assay on T-47D breast is -9.69% (active); in the assay on BT-549 breast, 93.1%; in the assay on MDA-MB-435 melanoma, -79.2% (active); in the assay with SW-620 colon, -75.8% (active); in the assay on MCF7 breast, -70.1% (active); in the assay with HCT-116 colon, -83.4% (active). The growth was -88.1% (active) in the assay with HCC-2998 colon and -89.3% (active) in the assay on KM12 colon.
Regarding `c1ccc(-c2nc3nonc3nc2-c2ccccc2)cc1`, the growth in the assay on T-47D breast was 61.6%; with BT-549 breast, 56.2%; in the assay with MDA-MB-435 melanoma, 43.1%; with SW-620 colon, 82.3%; in the assay on MCF7 breast, 60.9%; in the assay on HCT-116 colon, 62.5%. The growth in the assay on HCC-2998 colon is 95.4%; with KM12 colon it was 74.4%.
Turning to `Cc1cc(=O)oc2cc(OC(=O)CN3CCN(C)CC3)ccc12`, the growth in the assay on T-47D breast is 102%; in the assay with BT-549 breast, 114%; in the assay on MDA-MB-435 melanoma, 100%; in the assay on SW-620 colon, 96.2%; in the assay on MCF7 breast, 93.1%; in the assay with HCT-116 colon, 95.8%. Moreover, the results for the growth in the assay on HCC-2998 colon and with KM12 colon were 108% and 99.5%, respectively.
Take `COc1cc(C2CC(c3ccc(N(C)C)cc3)=NN2C(C)=O)cc(OC)c1OC` (configuration not stated): the growth with T-47D breast is 31.7%; in the assay with BT-549 breast, 45.1%; with MDA-MB-435 melanoma, -65.6% (active); with SW-620 colon, 10.7%; with MCF7 breast, 11.5%; in the assay with HCT-116 colon, 20.6%. The growth in the assay with HCC-2998 colon was 24.9%; with KM12 colon, 10.8%.
With `N#CC1=C(N)Oc2c(sc3c(Br)cccc23)C1c1ccc([N+](=O)[O-])cc1` (configuration not stated), the growth was 64.9% with T-47D breast; 28.8% with BT-549 breast; -58.4% (active) in the assay on MDA-MB-435 melanoma; 18.1% in the assay with SW-620 colon; 10.2% in the assay with MCF7 breast; 8.77% (active) with HCT-116 colon. The growth in the assay on HCC-2998 colon is 10.2%; in the assay with KM12 colon it was 8.9% (active).
For the molecule `COc1cc(-c2nc3sccn3c2-c2ccnc(NCCCNS(=O)(=O)c3ccc(F)cc3)n2)ccc1F`, the growth in the assay on T-47D breast was 15.5%; in the assay on BT-549 breast, 42.8%; in the assay on MDA-MB-435 melanoma, 65.8%; in the assay with SW-620 colon, 106%; with MCF7 breast, 76.1%; in the assay on HCT-116 colon, 58.1%. Besides, the growth in the assay with HCC-2998 colon is 95.5%; in the assay with KM12 colon it was 74.2%.
Regarding `NC1CCN(c2nc(Nc3cccc(C(F)(F)F)c3)c3c(=O)[nH]ccc3n2)CC1`, the growth in the assay on T-47D breast was -73.2% (active); with BT-549 breast, -91.8% (active); in the assay with MDA-MB-435 melanoma, -74.2% (active); with SW-620 colon, -76.8% (active); in the assay with MCF7 breast, -85.8% (active); with HCT-116 colon, -99.5% (active). Further, the growth with HCC-2998 colon is -85.8% (active); in the assay on KM12 colon it was -67.1% (active).
On to `O=C1c2cccc3cccc(c23)C(=O)N1Nc1nc(N2CCOCC2)nc(N2CCN(c3ccccc3)CC2)n1`, for which the growth in the assay with T-47D breast is 37.3%; in the assay on BT-549 breast, 37.8%; in the assay on MDA-MB-435 melanoma it was -12.6% (active); in the assay with SW-620 colon it was 32.6%; in the assay on MCF7 breast, 17.9%; in the assay with HCT-116 colon it was 31.2%. Moreover, the growth in the assay on HCC-2998 colon was 77.6%; in the assay on KM12 colon it was 48.5%.
Regarding `CN(C)CCNc1nc2ccccc2c2c(=O)c3cc(F)ccc3sc12`, the growth in the assay on T-47D breast is 66.1%; in the assay with BT-549 breast, 64.4%; in the assay with MDA-MB-435 melanoma, 1.18% (active); in the assay with SW-620 colon, -48% (active); in the assay with MCF7 breast it was 34.3%; with HCT-116 colon, -11.2% (active). For the same molecule, the growth in the assay with HCC-2998 colon is -64.5% (active); in the assay on KM12 colon it was 8.53% (active).
As for `O=C(N/N=C/c1c(Cl)cccc1Cl)c1ccc(C(F)(F)F)nc1Nc1cccc(C(F)(F)F)c1`, the growth in the assay on T-47D breast is -9.07% (active); with BT-549 breast, -5.79% (active); in the assay on MDA-MB-435 melanoma, 24.2%; with SW-620 colon, 7.71% (active); in the assay with MCF7 breast, 1.97% (active); in the assay with HCT-116 colon, -19.6% (active). The results for the growth in the assay with HCC-2998 colon and with KM12 colon were -29.2% (active) and 8.17% (active), respectively.
For the molecule `Cc1ccc(-c2nc(SCC(=O)Nc3nc(-c4ccc(Cl)cc4)cs3)[nH]c(=O)c2C#N)cc1`, the growth in the assay with T-47D breast was 87.2%; with BT-549 breast, 83.6%; with MDA-MB-435 melanoma it was 107%; in the assay on SW-620 colon, 107%; in the assay with MCF7 breast, 97.7%; in the assay with HCT-116 colon it was 91.6%. Besides, the growth in the assay with HCC-2998 colon was 109%; with KM12 colon, 96.1%.
On to `COC(=O)CCC/C=C\C[C@H]1C=CC(=O)/C1=C/C[C@@H](O)CCc1cccc(C(F)(F)F)c1`, for which the growth with T-47D breast was 9.77% (active); with BT-549 breast, -11.4% (active); in the assay with MDA-MB-435 melanoma it was -82.2% (active); in the assay with SW-620 colon, -40% (active); in the assay with MCF7 breast, 6.5% (active); in the assay with HCT-116 colon it was -89% (active). Besides, the figures for the growth in the assay with HCC-2998 colon and in the assay on KM12 colon were -89.6% (active) and -51.9% (active), respectively.
